GLP-1R agonist – agonists of human GLP-1 receptor; HEK293 GLP-1R CRE-luciferase, luminescence, 4-6 h; cells express a hypersensitive GLP-1R form; Potency, µM (top dose mostly 45.6 µM), for inactives: at the top dose activation, most hits filed as activators; 0.007% of 380,000 active; note: potency is the fitted concentration of half-maximal effect; % of control where 0% means no effect
Target sequence (P43220 whole entry, looked up): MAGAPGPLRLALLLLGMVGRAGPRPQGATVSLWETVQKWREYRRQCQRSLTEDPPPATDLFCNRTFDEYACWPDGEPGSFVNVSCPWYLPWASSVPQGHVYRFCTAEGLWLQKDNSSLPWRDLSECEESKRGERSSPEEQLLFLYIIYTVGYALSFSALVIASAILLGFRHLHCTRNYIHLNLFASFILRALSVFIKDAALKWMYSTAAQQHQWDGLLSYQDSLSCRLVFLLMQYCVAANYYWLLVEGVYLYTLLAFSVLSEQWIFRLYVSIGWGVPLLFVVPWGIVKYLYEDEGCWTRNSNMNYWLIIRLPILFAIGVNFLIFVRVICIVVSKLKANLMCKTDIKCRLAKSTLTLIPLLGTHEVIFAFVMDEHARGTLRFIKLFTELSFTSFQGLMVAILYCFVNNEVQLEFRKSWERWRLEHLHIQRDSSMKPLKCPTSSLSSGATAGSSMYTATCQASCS
D3 ag – D3 dopamine receptor (human) agonism | P35462 | D3R DiscoveRx beta-arrestin cells, luminescence, 90 min | max activation, % | 0.58% of 410,000 active; in the data active = max activation above about 30%; note: 0% is about no effect
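Agonist-mode cell screen: cells plated at 1500/well and incubated overnight at 37 °C, then exposed to library compounds for 90 min at 37 °C. Detection reagent was added for 30–60 min at room temperature, and luminescence was read.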
GLP-1R inv ag – GLP-1 receptor (human) inverse agonism. Potency, µM (doses to about 38.3 µM), without a hit: at the top dose activity change, negative = inhibition, usual class: inhibitors. 1.6% of 410,000 active. HEK293 GLP-1R CRE-luciferase, luminescence, 24 h; GLP-1R form is constitutively active. P43220; note: potency is the fitted concentration of half-maximal effect; % is set by controls: 0 for no effect and ±100 for the full control effect; nearly all actives have a fitted effect of over 55% in size
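Assay principle: reduced luminescence from a cAMP-responsive reporter in HEK293 cells co-expressing a constitutively active GLP-1R. Conditions: 24 hr compound incubation, 37 deg C, 5% CO2.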
DRD3 antagonist – antagonists of human D3 dopamine receptor | max response, negative = inhibition, % | 2.5% of 360,000 active | P35462 | D3R cells, DiscoveRx beta-arrestin luminescence, antagonist mode; active compounds read low | AID 652054; in the data active = max response below about -50%; inconclusive = no clear call, values can overlap the other calls; note: % is set by controls: 0 for no effect and ±100 for the full control effect
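Cells expressing the human receptor were seeded at 1500 cells/well, incubated overnight at 37 degrees C in 5% CO2, then exposed to library compounds with dopamine controls for 90 minutes at 37 degrees C before luminescent detection.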
ClpP mod – qHTS Assay for Activators of ClpP. AID 651965, 2013. ATP-dependent Clp protease proteolytic subunit (Bacillus subtilis (strain 168)), P80244. Potency, µM (top dose mostly 57.5 µM), without a hit: at the top dose activity change, negative = active. 1.9% of 340,000 active. purified B. subtilis ClpP, FRET peptide cleavage, 20 min; active = well fitted falling curve with a large enough effect; inconclusive = small, poorly fitted or top-dose-only effect; inactive = no such curve, though single readings can be large or run the other way; note: potency is the fitted concentration of half-maximal effect; the source files actives as falling curves though it sought activators and does not explain the sign; nearly all actives have a fitted effect of over 65% in size
Target sequence (P80244 whole entry, looked up): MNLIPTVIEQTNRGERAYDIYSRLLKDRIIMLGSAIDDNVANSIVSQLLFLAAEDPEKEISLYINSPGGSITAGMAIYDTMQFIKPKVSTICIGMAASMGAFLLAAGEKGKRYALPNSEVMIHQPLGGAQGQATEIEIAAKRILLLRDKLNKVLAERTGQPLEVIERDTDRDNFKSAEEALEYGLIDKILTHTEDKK
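Purified B. subtilis ClpP, 10 microg/mL final in Tris/HCl pH8 with KCl, BSA, glycerol and Tween-20, cleaved an Abz/nitrotyrosine-quenched decapeptide. Fluorescence (ex 320, em 430) was read at 0 and 20 min at room temperature. Delta was normalized to 5.8 microM ADEP and DMSO/no-enzyme controls.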
GLP1R cytotox – cytotoxicity counter-screen for GLP-1 receptor inverse agonists. HEK293 cAMP-luciferase reporter cells, luminescence, 24 h. Potency, µM (highest dose often 38.3 µM), inactives show at the highest dose activity change, negative = inhibition, most hits filed as inhibitors. 0.13% of 410,000 active. AID 624418;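 note: loss of luciferase light is scored as toxicity; potency is the fitted concentration of half-maximal effect; % is set by controls: 0 for no effect and ±100 for the full control effect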
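Luminescence readout: signal drop marks cytotoxicity. Plated cells grew 12 h at 37 °C, 5% CO2, received 23 nL compound for 24 h, then got luciferase reagent, read after 12 min at RT.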
* hit, by the source's call; ? = inconclusive; / = no result given; [ ] = dose if it differs, or a comment. An excerpt weighted towards active compounds, which were near 5.7% of everything screened. Unless noted, calls come from the whole dose curve; as a rule, active = well fitted curve in the direction sought with a large enough effect; inconclusive = small, poorly fitted or top-dose-only effect, or another doubt; inactive = no such curve, though single readings can be large; an effect the other way counts as inactive or inconclusive.

SMILES	GLP-1R agonist	D3 ag	GLP-1R inv ag	DRD3 antagonist	ClpP mod	GLP1R cytotox
Cc1ccc(NC2=C/C(=N/S(=O)(=O)c3cccs3)c3ccccc3C2=O)cc1	-1%	-12	?	-72*	-19%	?
O=C(C[n+]1cc(Br)cc2ccccc21)c1ccc(O)c(O)c1	/	/	/	/	-2%	/
CC(=O)c1c(C)oc2c1cc(NS(=O)(=O)c1ccc(C(C)(C)C)cc1)c1ccccc12	/	3	11µM*	/	0%	-9%
COc1ccccc1N1CCN(Cc2ccc(OC)c(OC)c2OC)CC1	1%	-9	0%	-51*	-1%	?
Brc1ccc(OCCCCN2CCCCC2)cc1	18%	-7	-10%	-55*	0%	-6%
O=C(O)c1ccc(N/N=C/C=C/c2ccc([N+](=O)[O-])o2)cc1	-1%	-12	11%	-53*	/	?
CCOc1ccc(CC(=O)N2CCc3cc(OC)c(OC)cc3C2COc2ccc3c(C)cc(=O)oc3c2)cc1 (stereo not drawn)	/	2	3%	/	12%	-6%
COc1cccc(/C=N/NC(=O)Cn2nc(C)c([N+](=O)[O-])c2C)c1O	-11%	-2	-17%	-13	0%	15%[1.53 µM]
CCC(C(=O)OCc1cc(=O)n2nc(C)sc2n1)c1ccccc1 (stereo not drawn)	/	0	8%	/	-3%	0%
CCOC(=O)c1sc(NS(=O)(=O)c2ccccc2)nc1C	4%	-15	0%	-60*	1%	8%
N#Cc1nc(-c2ccc(Cl)cc2)oc1NCc1cccc2c1OCO2	-3%	-2	6%	18	11µM*	-1%
CCS(=O)(=O)Nc1ccccc1C(N)=O	0%	2	-5%	10	/	6%
O=C(Nc1ccc2c(c1)N(S(=O)(=O)c1cccs1)CCC2)c1c(F)cccc1F	0%	-9	?	-3	11µM*	-2%
O=C(CC(c1ccccc1)c1cc(Br)ccc1O)NCC1(c2ccccc2)CCCC1 (stereo not drawn)	/	30*	?	/	-4%	?
O=S(=O)(c1cccc(F)c1)N1CCN(Cc2ccc3c(c2)OCO3)CC1	2%	-5	-6%	6	-3%	3%
COc1ccc2c(c1)CC(NC(=O)Nc1c(C)cc(C)cc1C)CO2 (stereo not drawn)	/	-13	6%	/	0%	-12%
CCOC(=O)c1c(C)oc2ncnc(NCCCN3CCN(c4cc(C)ccc4C)CC3)c12	/	-18	-15%	/	-1%	9%
Cc1ccc(NS(=O)(=O)c2c(C)[nH]c(C)c2C(=O)N2CCCC2)cc1	0%	-4	-13%	-20	-1%	-8%
NNC(=O)Cn1c(-c2nonc2N)nc2ccccc21	2%	1	-22%	38	-2%	14%
CC(=O)NCCCc1ccc(C(=O)COC(=O)CNC(=O)c2ccc3ccccc3c2)cc1	/	/	/	/	-17%	/
CC(C)Cn1cc(C(=O)NCCCN2CCC(C)CC2)c2c3ccccc3n(C)c2c1=O	12%	-42	14%	-83*	/	1%
CCCC(=O)NC(c1cccs1)c1cc([N+](=O)[O-])c2cccnc2c1O (stereo not drawn)	-9%	-18	4%	?	-2%	-2%[1.53 µM]
O=C(NC1CCN(Cc2ccc3ccccc3c2)CC1)c1ccccc1	0%	-19	3%	-74*	-1%	-9%
O=C(NCC(O)c1ccccc1)c1cccc(S(=O)(=O)N2CCOCC2)c1 (stereo not drawn)	0%	-4	0%	-5	32µM*	19%
CCCN1CCN(CCCNC(=O)c2ccc3nc(N4CCC(C)CC4)sc3c2)CC1	14%	-13	?	?	?	-21%
SMILES	GLP-1R agonist	D3 ag	GLP-1R inv ag	DRD3 antagonist	ClpP mod	GLP1R cytotox
O=C(Nc1nnc(-c2ccc(Cl)cc2)o1)C1CCCCC1	3%	-2	10%	-14	-20%	8%
NC(Cc1ccccc1)c1csc(NC(=O)Nc2ccccc2Oc2ccccc2)n1 (stereo not drawn)	-7%	5	?	53	1%	-8%
CCc1nc(Nc2cccc(O)c2)c2oc3ccccc3c2n1	1%	19	?	34	-11%	-22%
COc1cc2[nH]c(=O)n(Cc3ccc(C(=O)N4CCN(c5cccc(C)c5C)CC4)cc3)c(=O)c2cc1OC	1%	-1	-11%	/	?	4%
Cc1cccc(NC(=S)NC(C)(C)CC(C)(C)C)c1	22%	-4	10µM*	-5	/	?
c1ccc(C2CCCN(Cc3nc(CC4CC4)no3)CC2)cc1 (stereo not drawn)	8%	-2	10%[7.66 µM]	3	/	21%[7.66 µM]
Cc1ccc(C(=O)N(CCN2CCCCC2)CC2CCCN(C3CCCC3)C2)s1 (stereo not drawn)	45%	-35	8.9µM*	-29	-12%	?
CC1CCCN(CCCOc2ccc(Cl)cc2Br)C1 (stereo not drawn)	-2%	-9	?	-68*	-2%	-8%
CSc1ccc(CN2CCCC(CO)(Cc3ccccc3)C2)cc1 (stereo not drawn)	14%	-4	?	-67*	0%	5%
COc1cc(-c2nnc(SCC(=O)N(C)C3CCCCC3)o2)cc(OC)c1OC	/	4	?	/	-1%	0%
N#CCc1nc2ccc(S(=O)(=O)N3CCOCC3)cc2s1	8%	-14	-3%	-20	/	18%
CCOc1ccc(NC(=O)N2CCOc3ccccc32)cc1	/	-7	5%	/	2%	2%
CN(CCCn1cnc2c(OCc3ccccc3)ncnc21)Cc1ccco1	-4%	6	?	14	3%	4%
O=C(COc1ccc(Cl)cc1Br)NC(=O)NC1CCCC1	2%	-1	10µM*	11	1%	-3%
CCOc1ccccc1C(=O)N(C)Cc1cc2cc(OC)ccc2[nH]c1=O	-4%	2	38%	-11	32µM*	-5%
O=C(c1ccc2nc(N3CCCCC3)sc2c1)N1CCN(Cc2ccc3c(c2)OCO3)CC1	0%	1	10µM*	?	-14%	5%
COc1ccccc1OCCOCCOc1ccc(C)cc1[N+](=O)[O-]	23%	0	-14%	7	0%	2%
Clc1ccccc1-c1nn2c(Cn3cnc4ccccc43)nnc2s1	-3%	7	55%	2	-1%	-14%
C/C(Cc1ccccc1)=N\NC(=O)C1CCCCC1	2%	5	-3%	-2	28µM*	-4%
COc1ccc(Cc2c(-c3ccco3)nc3c(C)cc(Br)cn23)c(C)c1	-6%	6	-23%	19	-3%	-14%
Cc1cc(C)c[n+](CC(=O)c2cc3ccccc3oc2=O)c1	-11%	2	1%	?	28µM*	19%
CCCn1c(SCC(=O)Nc2ccccc2-c2ccccc2)nnc1-c1ccoc1C	1%	-1	11µM*	6	-1%	-18%
COC(=O)c1cccc(S(=O)(=O)N2CCN(c3nc4ccccc4s3)CC2)c1	-6%	6	12%	-68*	1%	-3%

Compound activity as filed in PubChem BioAssay.
